Assay results published in the supplement of paper PMC10849652.
Targets with a hit are over-represented here; the source holds about 8,800 in all. About 0.5% of all pairs of compound and target were hits. Values without a mark were called inactive.

Columns and labels:
Assay in all cases: log2 fold change, soluble protein after heating vs DMSO (PISA); higher = thermal stabilisation; K562 lysate, 10 uM; active = over 0.2 and 3.5 SD of the protein, either way, in both replicates (recomputed)
vemurafenib = compound: CCCS(=O)(=O)Nc1ccc(F)c(C(=O)c2c[nH]c3ncc(-c4ccc(Cl)cc4)cc23)c1F [vemurafenib]
Summary of the method: (§1)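 Dounce homogenisation of K562 pellets in PBS pH 7.4 with 1 mM MgCl2 produced a crude extract, used at 1 mg/mL protein. Exposure to 10 μM compound lasted 30 min, and aliquots were then heated for 3 min across 48°C-58°C, pooled and brought to 0.5% NP-40 at 4°C. The supernatant after 21,000xg for 90 min was quantified by TMTpro 16plex LC-MS/MS with channel sums equalised. Duplicate values are given as log-two fold change in thermal stability relative to solvent controls.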

[1] = compound: CCCS(=O)(=O)Nc1ccc(F)c(C(=O)c2c[nH]c3ncc(Cl)cc23)c1F
Summary of the method: as §1

barasertib = compound: CCN(CCCOc1ccc2c(Nc3cc(CC(=O)Nc4cccc(F)c4)[nH]n3)ncnc2c1)CCOP(=O)(O)O [barasertib]
Summary of the method: as §1

[2] = compound: CC[C@@H]1C(=O)N(C)c2cnc(Nc3ccc(C(=O)NC4CCN(C)CC4)cc3OC)nc2N1C1CCCC1
Summary of the method: as §1

volasertib = compound: CC[C@@H]1C(=O)N(C)c2cnc(Nc3ccc(C(=O)N[C@H]4CC[C@H](N5CCN(CC6CC6)CC5)CC4)cc3OC)nc2N1C(C)C [volasertib]
Summary of the method: as §1

[3] = compound: CCn1c(C(=O)N(C2CC2)C2CC2)cc2c3c(ncn3C)c(Nc3cc(C)n(C)n3)nc21
Summary of the method: as §1

[4] = compound: CCn1cc(-c2ccnc3[nH]c(-c4cccc(CN(C)C)c4)cc23)c(-c2ccc(NC(=O)N(C)C)cc2)n1
Summary of the method: as §1

[5] = compound: CN1CCC(CNc2ccc3ncc(-c4cccc(OC(F)(F)F)c4)n3n2)CC1
Summary of the method: as §1

saracatinib = compound: CN1CCN(CCOc2cc(OC3CCOCC3)c3c(Nc4c(Cl)ccc5c4OCO5)ncnc3c2)CC1 [saracatinib]
Summary of the method: as §1

sotrastaurin = compound: CN1CCN(c2nc(C3=C(c4c[nH]c5ccccc45)C(=O)NC3=O)c3ccccc3n2)CC1 [sotrastaurin]
Summary of the method: as §1

Chain of UniProt P52655 (P52655 whole entry, looked up): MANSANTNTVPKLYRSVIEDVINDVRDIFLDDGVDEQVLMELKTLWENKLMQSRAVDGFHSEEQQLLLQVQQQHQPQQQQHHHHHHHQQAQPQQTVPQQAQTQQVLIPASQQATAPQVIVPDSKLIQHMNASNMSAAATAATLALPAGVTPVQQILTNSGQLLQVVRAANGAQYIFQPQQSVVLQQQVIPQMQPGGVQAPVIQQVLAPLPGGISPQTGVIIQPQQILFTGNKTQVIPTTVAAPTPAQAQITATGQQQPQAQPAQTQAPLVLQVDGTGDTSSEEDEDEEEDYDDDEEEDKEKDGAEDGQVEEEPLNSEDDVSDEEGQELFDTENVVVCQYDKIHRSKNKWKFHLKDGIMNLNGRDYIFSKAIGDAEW
Chain of UniProt P52272 (P52272 whole entry, looked up): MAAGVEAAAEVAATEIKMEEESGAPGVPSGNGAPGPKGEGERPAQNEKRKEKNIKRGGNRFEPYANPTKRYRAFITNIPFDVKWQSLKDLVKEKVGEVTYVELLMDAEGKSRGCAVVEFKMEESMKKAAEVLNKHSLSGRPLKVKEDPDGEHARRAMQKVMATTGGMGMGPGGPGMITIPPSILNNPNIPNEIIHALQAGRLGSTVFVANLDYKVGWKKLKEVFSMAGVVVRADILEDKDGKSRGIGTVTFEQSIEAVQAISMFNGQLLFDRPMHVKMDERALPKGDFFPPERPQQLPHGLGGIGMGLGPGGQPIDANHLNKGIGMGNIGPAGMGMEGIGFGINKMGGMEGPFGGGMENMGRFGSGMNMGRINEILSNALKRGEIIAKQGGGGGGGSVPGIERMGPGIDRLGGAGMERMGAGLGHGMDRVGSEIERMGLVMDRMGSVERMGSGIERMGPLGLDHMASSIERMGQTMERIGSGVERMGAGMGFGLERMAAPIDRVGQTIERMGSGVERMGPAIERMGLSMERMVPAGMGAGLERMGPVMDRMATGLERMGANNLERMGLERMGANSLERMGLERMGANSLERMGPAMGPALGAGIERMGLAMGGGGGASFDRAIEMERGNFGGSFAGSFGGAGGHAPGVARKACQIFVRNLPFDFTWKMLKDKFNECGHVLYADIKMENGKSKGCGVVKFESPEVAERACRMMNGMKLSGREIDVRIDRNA
Chain of UniProt P62873 (P62873 whole entry, looked up): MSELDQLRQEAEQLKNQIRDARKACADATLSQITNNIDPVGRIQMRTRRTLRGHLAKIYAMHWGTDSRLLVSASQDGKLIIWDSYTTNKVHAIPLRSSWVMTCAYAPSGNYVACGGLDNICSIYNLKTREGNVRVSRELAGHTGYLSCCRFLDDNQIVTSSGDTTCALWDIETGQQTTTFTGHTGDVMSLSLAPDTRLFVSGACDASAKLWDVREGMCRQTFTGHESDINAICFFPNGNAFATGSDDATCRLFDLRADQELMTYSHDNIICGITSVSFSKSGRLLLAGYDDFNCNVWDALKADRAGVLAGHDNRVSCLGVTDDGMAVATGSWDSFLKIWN
Chain of UniProt Q9P2X3 (Q9P2X3 whole entry, looked up): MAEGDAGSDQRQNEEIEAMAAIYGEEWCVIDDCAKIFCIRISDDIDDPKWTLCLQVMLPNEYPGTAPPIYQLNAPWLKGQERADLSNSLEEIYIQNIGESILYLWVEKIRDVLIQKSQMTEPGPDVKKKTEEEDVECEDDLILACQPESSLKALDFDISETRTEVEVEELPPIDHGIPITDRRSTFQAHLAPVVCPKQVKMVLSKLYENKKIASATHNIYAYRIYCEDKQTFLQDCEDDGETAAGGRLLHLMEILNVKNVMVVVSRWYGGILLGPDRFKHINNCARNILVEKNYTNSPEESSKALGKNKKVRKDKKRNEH
Chain of UniProt Q9NSE4 (Q9NSE4 whole entry, looked up): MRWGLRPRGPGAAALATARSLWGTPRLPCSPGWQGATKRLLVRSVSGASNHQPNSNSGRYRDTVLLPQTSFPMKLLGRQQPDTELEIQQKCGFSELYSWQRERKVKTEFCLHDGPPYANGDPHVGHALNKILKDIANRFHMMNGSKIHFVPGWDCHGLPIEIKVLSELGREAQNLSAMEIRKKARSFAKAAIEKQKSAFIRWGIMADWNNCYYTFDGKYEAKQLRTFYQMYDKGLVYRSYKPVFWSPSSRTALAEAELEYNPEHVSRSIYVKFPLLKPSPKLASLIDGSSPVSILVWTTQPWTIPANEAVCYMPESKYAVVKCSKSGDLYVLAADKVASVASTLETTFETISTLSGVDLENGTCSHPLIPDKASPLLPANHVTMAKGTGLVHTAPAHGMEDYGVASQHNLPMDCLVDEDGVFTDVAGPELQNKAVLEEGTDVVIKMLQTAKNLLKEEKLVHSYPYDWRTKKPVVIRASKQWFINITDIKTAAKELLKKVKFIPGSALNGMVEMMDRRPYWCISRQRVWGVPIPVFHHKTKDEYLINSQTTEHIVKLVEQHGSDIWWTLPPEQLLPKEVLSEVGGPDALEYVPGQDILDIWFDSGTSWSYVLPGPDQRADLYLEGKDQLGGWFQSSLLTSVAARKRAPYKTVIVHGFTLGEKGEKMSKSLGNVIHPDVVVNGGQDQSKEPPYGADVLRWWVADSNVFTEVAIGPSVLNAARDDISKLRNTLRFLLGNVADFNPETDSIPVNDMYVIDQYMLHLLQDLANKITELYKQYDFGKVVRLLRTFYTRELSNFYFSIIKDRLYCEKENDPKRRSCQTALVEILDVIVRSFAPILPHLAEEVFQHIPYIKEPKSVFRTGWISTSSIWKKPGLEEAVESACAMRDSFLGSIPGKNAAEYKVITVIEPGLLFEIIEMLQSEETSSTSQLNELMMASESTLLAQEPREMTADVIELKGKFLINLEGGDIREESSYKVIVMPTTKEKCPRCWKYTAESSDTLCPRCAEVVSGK
Chain of UniProt P20839 (P20839 whole entry, looked up): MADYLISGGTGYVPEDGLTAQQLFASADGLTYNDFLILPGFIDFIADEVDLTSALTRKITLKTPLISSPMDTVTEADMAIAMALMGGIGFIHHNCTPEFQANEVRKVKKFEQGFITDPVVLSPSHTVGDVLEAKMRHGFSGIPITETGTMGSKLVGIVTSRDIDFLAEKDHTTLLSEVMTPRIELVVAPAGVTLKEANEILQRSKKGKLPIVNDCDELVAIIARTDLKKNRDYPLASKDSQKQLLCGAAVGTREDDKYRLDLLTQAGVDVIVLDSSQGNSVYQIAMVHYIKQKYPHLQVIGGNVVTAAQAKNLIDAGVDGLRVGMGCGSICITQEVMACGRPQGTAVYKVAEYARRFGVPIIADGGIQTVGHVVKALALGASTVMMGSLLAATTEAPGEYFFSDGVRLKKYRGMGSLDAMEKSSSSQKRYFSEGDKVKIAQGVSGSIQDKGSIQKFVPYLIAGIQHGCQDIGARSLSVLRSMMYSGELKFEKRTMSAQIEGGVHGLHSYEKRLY
Chain of UniProt Q6AI08 (Q6AI08 whole entry, looked up): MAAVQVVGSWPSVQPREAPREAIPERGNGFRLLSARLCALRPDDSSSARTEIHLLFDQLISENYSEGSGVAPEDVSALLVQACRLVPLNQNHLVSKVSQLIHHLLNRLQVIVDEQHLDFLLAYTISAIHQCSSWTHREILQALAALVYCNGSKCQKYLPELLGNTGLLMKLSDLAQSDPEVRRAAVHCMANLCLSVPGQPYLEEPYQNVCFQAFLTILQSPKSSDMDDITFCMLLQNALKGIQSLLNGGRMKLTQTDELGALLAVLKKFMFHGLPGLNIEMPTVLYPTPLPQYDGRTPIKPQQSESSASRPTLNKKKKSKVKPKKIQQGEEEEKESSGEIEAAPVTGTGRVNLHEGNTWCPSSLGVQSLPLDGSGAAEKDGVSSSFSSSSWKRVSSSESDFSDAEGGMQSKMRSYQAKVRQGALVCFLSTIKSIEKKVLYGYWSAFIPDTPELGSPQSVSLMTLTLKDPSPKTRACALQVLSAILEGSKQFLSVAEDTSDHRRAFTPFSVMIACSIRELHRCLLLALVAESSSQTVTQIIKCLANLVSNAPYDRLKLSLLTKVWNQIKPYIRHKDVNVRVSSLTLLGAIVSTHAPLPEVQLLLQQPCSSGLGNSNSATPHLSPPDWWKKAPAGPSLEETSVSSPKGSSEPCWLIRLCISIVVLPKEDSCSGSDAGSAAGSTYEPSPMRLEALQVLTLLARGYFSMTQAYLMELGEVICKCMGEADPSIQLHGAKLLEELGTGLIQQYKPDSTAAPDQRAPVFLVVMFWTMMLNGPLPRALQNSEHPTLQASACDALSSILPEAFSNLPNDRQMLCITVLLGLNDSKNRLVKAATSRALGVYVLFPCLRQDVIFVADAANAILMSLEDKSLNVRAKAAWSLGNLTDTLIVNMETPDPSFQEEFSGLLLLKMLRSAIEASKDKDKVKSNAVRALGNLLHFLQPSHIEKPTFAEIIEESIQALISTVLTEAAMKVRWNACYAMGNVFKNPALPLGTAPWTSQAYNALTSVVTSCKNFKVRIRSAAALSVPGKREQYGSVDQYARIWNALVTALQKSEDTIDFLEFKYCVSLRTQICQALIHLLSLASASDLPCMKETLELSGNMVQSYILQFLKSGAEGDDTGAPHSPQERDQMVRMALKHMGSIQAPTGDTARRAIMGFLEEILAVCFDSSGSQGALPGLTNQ
Chain of UniProt Q53T59 (Q53T59 whole entry, looked up): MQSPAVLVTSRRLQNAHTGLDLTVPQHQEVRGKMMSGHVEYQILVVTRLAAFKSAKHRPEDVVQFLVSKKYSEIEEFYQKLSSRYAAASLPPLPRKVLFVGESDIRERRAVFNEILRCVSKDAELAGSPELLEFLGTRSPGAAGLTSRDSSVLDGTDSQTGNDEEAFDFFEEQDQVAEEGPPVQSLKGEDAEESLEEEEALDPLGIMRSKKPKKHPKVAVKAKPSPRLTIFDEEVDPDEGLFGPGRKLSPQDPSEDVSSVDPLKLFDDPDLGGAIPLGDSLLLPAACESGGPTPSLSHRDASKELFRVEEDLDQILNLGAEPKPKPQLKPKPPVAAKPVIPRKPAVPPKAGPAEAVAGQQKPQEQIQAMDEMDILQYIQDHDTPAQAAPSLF

| Target | log2 fold change (vemurafenib) | log2 fold change [1] | log2 fold change (barasertib) | log2 fold change [2] | log2 fold change (volasertib) | log2 fold change [3] | log2 fold change [4] | log2 fold change [5] | log2 fold change (saracatinib) | log2 fold change (sotrastaurin) |
| --- | --- | --- | --- | --- | --- | --- | --- | --- | --- | --- |
| IMPDH1 isoform 6 (UniProt P20839) | -0.006 | -0.015 | -0.01 | 0.003 | -0.002 | -0.006 | -0.128 | 0.021 | 0.003 | -0.024 |
| GLUL (UniProt P15104) | -0.055 | 0.012 | -0.026 | -0.028 | -0.024 | 0.021 | 0.326 | -0.058 | -0.004 | 0.016 |
| KBTBD4 isoform 2 (UniProt Q9NVX7) | 0 | 0.021 | 0.013 | 0.063 | -0.022 | 0.031 | -0.04 | -0.032 | 0.086 | 0.032 |
| GRK6 isoform 2 (UniProt P43250) | 0.102 | 0.046 | 0.042 | 0.11 | 0.006 | -0.032 | -0.136 | 0.614 (active) | -0.056 | -0.001 |
| INTS14 (UniProt Q96SY0) | -0.046 | 0.034 | -0.021 | 0.019 | -0.013 | -0.017 | -0.071 | 0.008 | -0.019 | 0.001 |
| KCTD20 (UniProt Q7Z5Y7) | 0.17 | 0.02 | 0.052 | 0.046 | 0.007 | -0.055 | 0.018 | -0.037 | 0.048 | 0.025 |
| KDM5B isoform 2 (UniProt Q9UGL1) | 0.043 | 0.073 | 0.039 | 0.138 | 0.071 | -0.059 | -0.107 | -0.034 | -0.113 | -0.136 |
| HDLBP, A0A024R4E5 | 0.008 | 0.024 | -0.017 | 0.016 | -0.04 | 0.011 | -0.018 | -0.008 | -0.002 | 0.004 |
| HMGN4 (UniProt O00479) | -0.015 | 0.016 | -0.003 | 0.453 | 0.003 | 0.022 | 1.29 (active) | -0.595 | -0.173 | -0.099 |
| HNRNPM (UniProt P52272) | -0.017 | -0.013 | 0.079 | 0.027 | -0.107 | 0.046 | -0.017 | -0.01 | 0.055 | 0.024 |
| HADHA (UniProt P40939) | 0.019 | -0.002 | -0.103 | -0.024 | 0.09 | -0.036 | 0.012 | 0.071 | -0.04 | -0.025 |
| HNRNPAB isoform 3 (UniProt Q99729) | 0.018 | -0.001 | -0.003 | 0.033 | 0.019 | 0.011 | -0.096 | -0.004 | 0.027 | -0.013 |
| HNRNPUL1 (UniProt Q9BUJ2) | -0.042 | 0.005 | -0.004 | -0.032 | 0.005 | 0.034 | 0.017 | 0.019 | 0.041 | 0.014 |
| KEAP1 (UniProt Q14145) | 0.014 | 0 | 0.01 | -0.008 | -0.001 | -0.016 | -0.017 | 0.044 | -0.018 | 0.033 |
| IMPACT (UniProt Q9P2X3) | 0.158 | -0.117 | -0.014 | -0.095 | 0.053 | 0.133 | 0.003 | -0.122 | 0.001 | 0.058 |
| HMGCS1 (UniProt Q01581) | 0.008 | -0.009 | -0.038 | -0.003 | -0.017 | 0.014 | -0.005 | 0.009 | 0.004 | -0.014 |
| HDGFL2 isoform 2 (UniProt Q7Z4V5) | 0.016 | -0.003 | -0.01 | 0.064 | 0.052 | -0.066 | -0.417 (active) | 0.196 | -0.015 | 0.038 |
| IGF2BP3 (UniProt O00425) | 0.024 | 0.006 | 0.016 | -0.106 | -0.025 | -0.016 | -0.062 | -0.022 | 0.026 | 0.011 |
| HMBOX1 isoform 5 (UniProt Q6NT76) | 0.028 | -0.086 | -0.001 | 0.122 | -0.059 | -0.038 | -0.043 | -0.071 | -0.003 | -0.013 |
| GTF2A1 (UniProt P52655) | -0.028 | 0.01 | 0.018 | 0.042 | 0.035 | 0.015 | 0.033 | -0.042 | -0.004 | 0.024 |
| HS1BP3 (UniProt Q53T59) | -0.003 | -0.012 | 0.056 | 0.029 | -0.002 | 0.014 | -0.238 | 0.092 | 0.082 | 0.013 |
| HECTD4 (UniProt J3KPF0) | 0.04 | 0.035 | 0.014 | 0.009 | -0.09 | 0.037 | 0.007 | 0.043 | 0.006 | -0.024 |
| GNB1 (UniProt P62873) | -0.048 | 0.124 | -0.016 | -0.081 | 0.008 | -0.037 | -0.072 | 0.05 | -0.038 | -0.287 (active) |
| GNE isoform 2 (UniProt Q9Y223) | 0.024 | 0.027 | 0.03 | -0.107 | -0.095 | 0.039 | 0.008 | -0.053 | -0.003 | -0.029 |
| HMGB2 (UniProt P26583) | 0.003 | 0.017 | -0.019 | 0.037 | 0.014 | 0.018 | 0.283 (active) | -0.273 (active) | 0.007 | -0.04 |
| KARS1 (UniProt Q15046) | 0.003 | -0.002 | 0.002 | -0.072 | -0.026 | 0.024 | 0.046 | -0.052 | 0.004 | 0.004 |
| HERC2 (UniProt O95714) | 0.034 | 0.004 | 0.038 | -0.038 | -0.01 | 0.039 | 0.032 | -0.021 | 0.037 | 0.047 |
| HEATR6 (UniProt Q6AI08) | 0.052 | 0.031 | 0.109 | -0.076 | -0.019 | 0.073 | -0.001 | -0.008 | -0.007 | 0.064 |
| IARS2 (UniProt Q9NSE4) | -0.007 | -0.005 | 0.037 | -0.003 | 0.312 (active) | -0.013 | 0.198 | -0.032 | -0.002 | 0.003 |
